# Data taken from PubChem BioAssay (EPA / NIEHS).
# Active and inactive are the calls of the source. The calls were made as follows: active = hit-call score of the fitted dose curve at least 0.9, where 1 is the maximum; inactive = score below 0.9.
# Key:
# [1] = target: Bile acid receptor (Homo sapiens) (UniProt Q96RI1); assay: ATG_IR1_CIS: Attagene CIS-FACTORIAL HepG2 Assay for human Nuclear Receptor Subfamily 1 Group H Member 4 (NR1H4), IR1 submotif (AID 2282946); conditions: IR1 reporter transcription, actives raise or lower the signal
# Chain of Bile acid receptor (Homo sapiens) (Q96RI1 whole entry, looked up): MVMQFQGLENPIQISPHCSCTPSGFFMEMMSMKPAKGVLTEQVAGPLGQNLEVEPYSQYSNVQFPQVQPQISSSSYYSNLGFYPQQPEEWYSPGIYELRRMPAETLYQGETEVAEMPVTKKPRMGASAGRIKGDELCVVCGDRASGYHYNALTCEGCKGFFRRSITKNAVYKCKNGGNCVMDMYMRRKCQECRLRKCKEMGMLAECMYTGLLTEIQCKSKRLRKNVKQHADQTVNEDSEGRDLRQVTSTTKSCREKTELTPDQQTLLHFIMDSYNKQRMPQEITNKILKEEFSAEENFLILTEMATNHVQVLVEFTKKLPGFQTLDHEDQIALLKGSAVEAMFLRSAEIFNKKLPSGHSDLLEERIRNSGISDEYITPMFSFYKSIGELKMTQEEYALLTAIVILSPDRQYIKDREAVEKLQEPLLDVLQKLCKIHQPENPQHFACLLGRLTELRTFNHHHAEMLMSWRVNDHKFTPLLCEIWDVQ
# How it was run: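 Transient MRTU transfection, HepG2; 24 h dosing; RNA → RT-PCR → 6-FAM primer extension → HpaI digest → capillary electrophoresis fluorescence. Gain/loss of signal fitted relative to DMSO.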
# [2] = ATG_ISRE_CIS: Attagene CIS-FACTORIAL HepG2 Assay for human Interferon Regulatory Factor 1 (IRF1) binding to an Interferon-Stimulated Response Element (ISRE) (AID 2282948); conditions: HepG2 ISRE cis-reporter (Attagene), mRNA transcription readout; actives raise or lower the signal
# How it was run: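 HepG2 cells transiently transfected with multiplexed cis-promoter reporter units; after 24 h compound exposure, reporter mRNA quantified by RT-PCR, FAM labelling, HpaI digestion and capillary electrophoresis. Bidirectional fit versus DMSO baseline.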
# [3] = ATG_M_32_CIS: Attagene CIS-FACTORIAL HepG2 Assay for M32 Transcription Factor (Internal Marker) (AID 2282949); conditions: HepG2 Attagene cis-factorial M32 reporter, mRNA; actives raise or lower the signal;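 also: background control marker of the multiplexed CIS panel rather than a real target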
# How it was run: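 HepG2 cells transiently transfected with multiplexed cis-regulated reporter units, dosed 24 h. Reporter mRNA quantified by RT-PCR, 6-FAM labelling, HpaI digestion and capillary electrophoresis; bidirectional fit vs DMSO.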
# [4] = ATG_M_06_CIS: Attagene CIS-FACTORIAL HepG2 Assay for M06 Transcription Factor (Internal Marker) (AID 2282950); conditions: HepG2 Attagene CIS-FACTORIAL M06 internal marker reporter; actives raise or lower the signal
# How it was run: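 Internal background marker within multiplexed cis-reporter HepG2 system. Cells transiently transfected, dosed 24 h; reporter mRNA measured by RT-PCR, HpaI digestion and capillary electrophoresis. Bidirectional fit relative to DMSO.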
# [5] = target: Hypoxia-inducible factor 1-alpha (Homo sapiens) (UniProt Q16665); assay: ATG_HIF1a_CIS: Attagene CIS-FACTORIAL HepG2 Assay for human Hypoxia Inducible Factor 1 (HIF1A) (AID 2282951); conditions: HepG2 Attagene cis-factorial HIF1a reporter transcription; actives raise or lower the signal
# Chain of Hypoxia-inducible factor 1-alpha (Homo sapiens) (Q16665 whole entry, looked up): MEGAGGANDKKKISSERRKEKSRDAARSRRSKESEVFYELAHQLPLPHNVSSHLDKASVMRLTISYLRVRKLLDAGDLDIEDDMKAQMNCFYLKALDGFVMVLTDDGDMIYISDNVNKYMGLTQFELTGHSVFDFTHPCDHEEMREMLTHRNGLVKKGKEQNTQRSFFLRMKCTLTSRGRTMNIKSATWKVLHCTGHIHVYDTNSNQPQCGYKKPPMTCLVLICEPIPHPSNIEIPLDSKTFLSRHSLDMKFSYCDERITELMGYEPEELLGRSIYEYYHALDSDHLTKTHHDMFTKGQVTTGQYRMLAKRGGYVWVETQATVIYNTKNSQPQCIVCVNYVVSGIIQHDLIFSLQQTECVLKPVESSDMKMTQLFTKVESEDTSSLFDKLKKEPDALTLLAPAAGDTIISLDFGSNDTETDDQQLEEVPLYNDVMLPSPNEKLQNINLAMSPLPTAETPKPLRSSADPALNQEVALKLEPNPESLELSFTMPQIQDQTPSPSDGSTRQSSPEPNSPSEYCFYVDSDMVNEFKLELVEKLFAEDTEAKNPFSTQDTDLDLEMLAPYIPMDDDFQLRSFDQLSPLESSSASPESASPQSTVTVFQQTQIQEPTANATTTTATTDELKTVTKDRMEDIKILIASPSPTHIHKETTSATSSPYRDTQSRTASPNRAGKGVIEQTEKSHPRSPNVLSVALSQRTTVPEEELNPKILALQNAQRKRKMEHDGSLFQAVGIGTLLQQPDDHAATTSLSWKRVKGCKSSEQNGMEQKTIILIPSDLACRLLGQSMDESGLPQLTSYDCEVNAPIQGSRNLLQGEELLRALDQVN
# How it was run: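 After 24 h chemical exposure of reporter-transfected HepG2 cells, reporter cDNA was PCR-amplified, labelled by 6-FAM primer extension (2 min 95 C, 20 s 68 C, 10 min 72 C), HpaI-cut (2 h, 37 C) and analysed by CE.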
# [6] = target: Hepatocyte nuclear factor 6 (Homo sapiens) (UniProt Q9UBC0); assay: ATG_HNF6_CIS: Attagene CIS-FACTORIAL HepG2 Assay for human Hepatocyte Nuclear Factor 6 (HNF6) (AID 2282952); conditions: HepG2 Attagene cis-factorial HNF6 reporter transcription; actives raise or lower the signal
# Chain of Hepatocyte nuclear factor 6 (Homo sapiens) (Q9UBC0 whole entry, looked up, the tested form may be a part): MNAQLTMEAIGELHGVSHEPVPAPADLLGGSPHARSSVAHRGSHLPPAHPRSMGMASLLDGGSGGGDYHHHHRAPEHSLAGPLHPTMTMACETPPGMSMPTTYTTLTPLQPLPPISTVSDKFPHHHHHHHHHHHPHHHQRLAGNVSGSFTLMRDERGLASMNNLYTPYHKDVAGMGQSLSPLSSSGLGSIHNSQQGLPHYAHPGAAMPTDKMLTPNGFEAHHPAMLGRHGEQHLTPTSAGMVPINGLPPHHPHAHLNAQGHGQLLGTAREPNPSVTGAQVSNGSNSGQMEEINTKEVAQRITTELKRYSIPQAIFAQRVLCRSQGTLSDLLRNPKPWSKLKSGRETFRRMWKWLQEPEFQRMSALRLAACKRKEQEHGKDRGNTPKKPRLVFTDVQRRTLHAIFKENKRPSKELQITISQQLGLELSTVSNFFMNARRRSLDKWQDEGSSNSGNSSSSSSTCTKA
# How it was run: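 HepG2 cells transiently transfected with cis-element-driven multiplexed reporter units measuring endogenous transcription factor activity. After 24 h exposure, reporter mRNA quantified by RT-PCR, FAM-labelled fragments and capillary electrophoresis; bidirectional fitting versus DMSO.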
# [7] = ATG_MRE_CIS: Attagene CIS-FACTORIAL HepG2 Assay for human Metal Responsive Element (MRE) (AID 2282954); conditions: HepG2 MRE cis-reporter transcription, Attagene multiplex; actives raise or lower the signal
# How it was run: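 Step one: transfect HepG2 with cis-regulated reporter units. Step two: dose 24 h. Step three: isolate RNA, RT-PCR, 6-FAM label, HpaI digest, capillary electrophoresis. Fit bidirectionally to DMSO.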
# [8] = ATG_PBREM_CIS: Attagene CIS-FACTORIAL HepG2 Assay for human Phenobarbital-responsive Enhancer Module (PBREM) (AID 2282955); conditions: HepG2 PBREM cis-reporter, Attagene multiplexed transcription; actives raise or lower the signal
# How it was run: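 Measures endogenous factor action on a phenobarbital-responsive enhancer module. HepG2 transiently carrying cis reporters, 24 h treatment, mRNA read-out by RT-PCR plus capillary electrophoresis.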
# [9] = target: Heat shock factor protein 1 (Homo sapiens) (UniProt Q00613); assay: ATG_HSE_CIS: Attagene CIS-FACTORIAL HepG2 Assay for human Heat Shock Transcription Factor 1 (HSE) (AID 2282953); conditions: HepG2 HSE cis-reporter, Attagene RNA transcription; actives raise or lower the signal
# Chain of Heat shock factor protein 1 (Homo sapiens) (Q00613 whole entry, looked up): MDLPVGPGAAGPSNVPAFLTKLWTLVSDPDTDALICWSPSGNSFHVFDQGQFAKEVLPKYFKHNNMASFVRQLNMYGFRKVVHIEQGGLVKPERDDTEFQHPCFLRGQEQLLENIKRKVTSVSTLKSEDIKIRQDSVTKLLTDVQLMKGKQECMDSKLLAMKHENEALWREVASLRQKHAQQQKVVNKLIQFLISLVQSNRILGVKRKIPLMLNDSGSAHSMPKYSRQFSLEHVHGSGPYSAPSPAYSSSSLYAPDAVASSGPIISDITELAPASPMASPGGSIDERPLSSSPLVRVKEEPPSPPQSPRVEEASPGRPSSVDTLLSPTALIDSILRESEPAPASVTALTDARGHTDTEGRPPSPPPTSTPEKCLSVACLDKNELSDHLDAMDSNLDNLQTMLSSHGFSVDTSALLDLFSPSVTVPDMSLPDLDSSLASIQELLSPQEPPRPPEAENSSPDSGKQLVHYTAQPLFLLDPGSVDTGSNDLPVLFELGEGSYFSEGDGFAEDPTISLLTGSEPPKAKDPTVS
# How it was run: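 HepG2 cells transfected with cis-promoter reporter units sensing endogenous transcription factor activity; reporter mRNA quantified 24 h post-dose by RT-PCR and capillary electrophoresis of 6-FAM-labelled products. Bidirectional fitting against DMSO.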
# [10] = ATG_GRE_CIS: Attagene CIS-FACTORIAL HepG2 Assay for human Glucocorticoid Response Elements (GRE) (AID 2282947); conditions: HepG2 GRE cis-reporter, Attagene multiplex mRNA; actives raise or lower the signal
# How it was run: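 Following 24 h chemical exposure of transiently transfected HepG2 cells, total RNA was reverse-transcribed and reporter cDNA amplified, fluorescently labelled and sized by capillary electrophoresis. Signal gain or loss was fitted relative to DMSO vehicle.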
compound,measurement,setting,value
CCN(CCO)c1cccc(C)c1,outcome,[1],inactive
same,outcome,[2],inactive
same,outcome,[3],inactive
same,outcome,[4],inactive
same,outcome,[5],inactive
same,outcome,[6],inactive
same,outcome,[7],inactive
same,outcome,[8],inactive
Nc1ccc(-c2ccc(F)cc2)cc1,outcome,[1],inactive
same,outcome,[2],inactive
same,outcome,[3],inactive
same,outcome,[4],inactive
same,outcome,[5],inactive
same,outcome,[6],inactive
same,outcome,[9],inactive
same,outcome,[7],inactive
same,outcome,[8],inactive
COC(=O)c1ccc2cc(C(=O)OC)ccc2c1,outcome,[10],inactive
same,outcome,[2],inactive
same,outcome,[3],inactive
same,outcome,[4],inactive
same,outcome,[5],inactive
same,outcome,[6],inactive
CC(=O)OCC(C)OC(C)=O (configuration not stated),outcome,[1],inactive
same,outcome,[3],inactive
same,outcome,[4],inactive
same,outcome,[6],inactive
same,outcome,[7],inactive
CC(C)=CCCC(C)C=O (configuration not stated),outcome,[1],inactive
same,outcome,[2],inactive
same,outcome,[3],inactive
same,outcome,[4],inactive
same,outcome,[5],inactive
same,outcome,[6],inactive
same,outcome,[9],inactive
same,outcome,[7],inactive
same,outcome,[8],inactive
CC1(C)O[C@@H]2C[C@H]3[C@@H]4C[C@H](F)C5=CC(=O)CC[C@]5(C)[C@H]4[C@@H](O)C[C@]3(C)[C@]2(C(=O)CO)O1,AC50,[10],0.0823 µM (active)
same,outcome,[2],inactive
same,outcome,[3],inactive
same,outcome,[4],inactive
same,outcome,[5],inactive
same,outcome,[6],inactive
same,outcome,[9],inactive
same,outcome,[7],inactive
CC(C)COC(=O)C=Cc1ccccc1,outcome,[1],inactive
same,outcome,[2],inactive
same,outcome,[3],inactive
same,outcome,[4],inactive
same,outcome,[5],inactive
same,outcome,[6],inactive
same,outcome,[7],inactive
same,outcome,[8],inactive
c1cc(N(CC2CO2)CC2CO2)ccc1OCC1CO1 (configuration not stated),outcome,[1],inactive
same,AC50,[2],74.4 µM (active)
same,outcome,[3],inactive
same,outcome,[4],inactive
same,AC50,[5],39.6 µM (active)
same,outcome,[6],inactive
same,AC50,[9],152 µM (active)
same,AC50,[7],31.7 µM (active)
same,outcome,[8],inactive
CC1(C)O[C@@H]2C[C@H]3[C@@H]4C[C@H](F)C5=CC(=O)C=C[C@]5(C)[C@@]4(F)[C@@H](O)C[C@]3(C)[C@]2(C(=O)CO)O1,AC50,[10],0.563 µM (active)
same,outcome,[2],inactive
same,outcome,[3],inactive
same,outcome,[4],inactive
same,outcome,[5],inactive
same,outcome,[6],inactive
same,outcome,[9],inactive
same,outcome,[7],inactive
CCCOCCOCCOCCO,outcome,[1],inactive
same,outcome,[2],inactive
same,outcome,[3],inactive
same,outcome,[4],inactive
same,outcome,[6],inactive
same,outcome,[9],inactive
C=C(C)C(=O)OCC(C)C,outcome,[1],inactive
same,outcome,[2],inactive
same,outcome,[3],inactive
same,outcome,[4],inactive
same,outcome,[6],inactive
O=C(O)Cc1c(Cl)ccc(Cl)c1Cl,outcome,[1],inactive
same,outcome,[2],inactive
same,outcome,[3],inactive
same,outcome,[4],inactive
same,outcome,[5],inactive
same,outcome,[6],inactive
same,outcome,[9],inactive
same,outcome,[7],inactive
same,outcome,[8],inactive
O=C(c1ccccc1)c1ccc(O)c(O)c1O,outcome,[10],inactive
same,outcome,[2],inactive
same,outcome,[3],inactive
same,outcome,[4],inactive
same,AC50,[5],61.2 µM (active)
same,outcome,[6],inactive
same,outcome,[9],inactive
same,outcome,[7],inactive
C=C[Si](C)(C)O[Si](C)(C)C=C,outcome,[10],inactive
same,outcome,[2],inactive
same,outcome,[3],inactive
same,outcome,[4],inactive
same,outcome,[5],inactive
same,outcome,[6],inactive
same,outcome,[9],inactive
CC(=O)Oc1ccc(C)cc1,outcome,[10],inactive
same,outcome,[2],inactive
same,outcome,[3],inactive
same,outcome,[4],inactive
same,outcome,[5],inactive
same,outcome,[6],inactive
same,outcome,[9],inactive
O=C(/C=C/C=C/c1ccc2c(c1)OCO2)N1CCCCC1,AC50,[1],69.4 µM (active)
same,outcome,[3],inactive
same,outcome,[4],inactive
same,outcome,[6],inactive
same,AC50,[9],159 µM (active)
same,AC50,[7],96.1 µM (active)
same,outcome,[8],inactive
O=S(=O)(O)CC(O)CCl (configuration not stated),outcome,[1],inactive
same,outcome,[2],inactive
same,outcome,[3],inactive
same,outcome,[4],inactive
same,outcome,[6],inactive
same,outcome,[9],inactive
same,outcome,[8],inactive
CCCCC(CC)CCC(CC(C)C)OS(=O)(=O)O (configuration not stated),outcome,[1],inactive
same,outcome,[2],inactive
same,outcome,[3],inactive
same,outcome,[4],inactive
same,outcome,[5],inactive
same,outcome,[6],inactive
same,outcome,[9],inactive
same,outcome,[7],inactive
same,outcome,[8],inactive
C/C=C\C/C=C/CCCCCCCCOC(C)=O,AC50,[1],122 µM (active)
same,AC50,[2],155 µM (active)
same,outcome,[3],inactive
same,outcome,[4],inactive
same,outcome,[5],inactive
same,outcome,[6],inactive
same,AC50,[9],156 µM (active)
same,AC50,[7],100 µM (active)
same,outcome,[8],inactive
COc1ccc([C@@H]2CC(=O)c3c(O)cc(O[C@@H]4O[C@H](CO[C@@H]5O[C@@H](C)[C@H](O)[C@@H](O)[C@H]5O)[C@@H](O)[C@H](O)[C@H]4O)cc3O2)cc1OC,outcome,[1],inactive
same,outcome,[2],inactive
same,outcome,[3],inactive
same,outcome,[4],inactive
same,outcome,[5],inactive
same,outcome,[6],inactive
same,outcome,[9],inactive
same,outcome,[7],inactive
same,outcome,[8],inactive
O=C(O)C(c1ccc(Cl)cc1)c1ccc(Cl)cc1,outcome,[1],inactive
same,outcome,[2],inactive
same,outcome,[3],inactive
same,outcome,[4],inactive
same,AC50,[5],72.1 µM (active)
same,outcome,[6],inactive
same,outcome,[9],inactive
same,outcome,[7],inactive
same,outcome,[8],inactive
O=c1n(CCO)c(=O)n(CCO)c(=O)n1CCO,outcome,[1],inactive
same,outcome,[2],inactive
same,outcome,[3],inactive
same,outcome,[4],inactive
same,outcome,[5],inactive
same,outcome,[6],inactive
same,outcome,[9],inactive
same,outcome,[7],inactive
same,outcome,[8],inactive
CCCCCCCCCCC=CC#N,outcome,[1],inactive
same,outcome,[2],inactive
same,outcome,[3],inactive
same,outcome,[4],inactive
same,outcome,[5],inactive
same,outcome,[6],inactive
same,outcome,[7],inactive
same,outcome,[8],inactive
CCC(C)C=O (configuration not stated),outcome,[1],inactive
same,outcome,[2],inactive
same,outcome,[3],inactive
same,outcome,[4],inactive
same,outcome,[6],inactive
same,outcome,[7],inactive
same,outcome,[8],inactive
O=C1CCCCCN1SSN1CCCCCC1=O,outcome,[1],inactive
same,AC50,[2],167 µM (active)
same,outcome,[3],inactive
same,outcome,[4],inactive
same,outcome,[5],inactive
same,outcome,[6],inactive
same,AC50,[9],133 µM (active)
same,AC50,[7],165 µM (active)
same,outcome,[8],inactive
Cc1cc(=O)n(-c2ccccc2)n1C,outcome,[1],inactive
same,outcome,[2],inactive
same,outcome,[3],inactive
same,outcome,[4],inactive
same,outcome,[6],inactive
same,outcome,[7],inactive
same,outcome,[8],inactive
